Assay outcomes deposited in PubChem BioAssay by National Center for Advancing Translational Sciences (NCATS).
Sampled rows, rich in hits. Any-hit rate of the full collection: about 15%.
TDP1 cell CPT: DT40-hTDP1 cell growth loss with CPT; AID 686979; 420,000 compounds, 12% hits; chicken DT40 Tdp1-/-;hTDP1 cells + 20 nM CPT, ATP luminescence, 48 h; Potency, µM (highest dose often 46.2 µM), without a hit: at the top dose activity change, negative = growth inhibition, actives largely listed as inhibitors; also: nearly all actives have a fitted effect of over 55% in size
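Cell growth measured by CellTiter-Glo luminescence after a minimum 48 h, 37 C compound exposure with 20 nM CPT in Tdp1-knockout DT40 cells stably expressing hTDP1, seeded 400/well; qHTS titration format.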
DT40 TDP1 no CPT: qHTS for Inhibitors of human tyrosyl-DNA phosphodiesterase 1 (TDP1): qHTS in cells in absence of CPT; DT40 Tdp1-/- hTDP1 cells, no CPT, ATP luminescence, 48 h; Potency, µM (series often up to 46.2 µM), for the others: top-dose activity change, negative = growth inhibition, usual class: inhibitors; 420,000 compounds, 15% hits; AID 686978, 2013; also: nearly all actives have a fitted effect of over 55% in size
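Growth of hTDP1-complemented DT40 Tdp1-knockout cells is measured by ATP luminescence after at least 48 hr compound exposure at 37 °C, with DMSO substituting for the 20 nM CPT used in the parallel screen.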
12-LOX inh: inhibitors of human 12S-lipoxygenase ALOX12; Potency, µM (highest dose often 108 µM), for inactives: at the top dose activity change, negative = inhibition, usual class: inhibitors; 580,000 compounds, 1.1% hits; P18054; purified 12hLO, xylenol orange hydroperoxide absorbance
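Purified human 12hLO (150 nM final) in 25 mM Hepes, 0.01% Triton X-100, pH 7.0 was preincubated 15 min at room temperature with compound. Then 40 uM arachidonic acid was added, 30 min. Hydroperoxide was read by Fe-XO absorbance ratio 573/405 nm.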
ELG1 repair inh: inhibitors of ELG1-dependent DNA repair in HEK293T cells. 330,000 compounds, 2.3% hits. Potency, µM (highest dose often 46.1 µM), without a hit: top-dose activity change, negative = inhibition, most hits filed as inhibitors. AID 504467. HEK293T ELG1-luciferase reporter, luminescence, 16 h; DNA damage induced by 5-fluorouridine; also: nearly all actives have a fitted effect of over 55% in size
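Step one: seed 2,000 cells per well. Step two: pin-transfer compound or DMSO alongside 5-fluorouridine. Step three: incubate 16 hr, 37 °C, 5% CO2. Step four: add ONE-Glo, wait 30 min, read luminescence.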
RORgamma inh: blocks mouse ROR gamma transcriptional activity; P51450; Drosophila S2 Gal4-RORgamma UAS-luciferase reporter, 20 h; 310,000 compounds, 5.4% hits; AID 2551; Potency, µM (highest dose often 53.6 µM), inactives show top-dose activity change, negative = inhibition, actives largely listed as inhibitors; also: nearly all actives have a fitted effect of over 60% in size
Target sequence (P51450 whole entry, looked up, the tested form may be a part): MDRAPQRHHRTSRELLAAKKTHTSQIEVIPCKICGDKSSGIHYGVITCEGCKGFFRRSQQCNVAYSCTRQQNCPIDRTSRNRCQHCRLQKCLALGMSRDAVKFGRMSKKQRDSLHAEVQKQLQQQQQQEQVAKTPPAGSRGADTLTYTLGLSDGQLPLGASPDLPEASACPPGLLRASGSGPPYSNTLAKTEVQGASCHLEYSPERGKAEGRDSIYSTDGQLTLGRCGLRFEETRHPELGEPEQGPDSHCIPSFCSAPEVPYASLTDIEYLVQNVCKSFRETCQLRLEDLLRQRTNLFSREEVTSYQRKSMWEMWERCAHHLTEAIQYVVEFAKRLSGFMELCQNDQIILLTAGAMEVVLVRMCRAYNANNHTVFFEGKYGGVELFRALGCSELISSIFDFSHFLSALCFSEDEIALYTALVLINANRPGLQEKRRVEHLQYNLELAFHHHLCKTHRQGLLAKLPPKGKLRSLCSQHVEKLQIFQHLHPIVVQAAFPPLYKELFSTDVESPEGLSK
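Drosophila Schneider cells stably carrying a metallothionein-driven Gal4 DBD–ROR gamma fusion and a UAS-Photinus luciferase reporter were exposed to compound for 1 hr, then induced with copper sulfate (700 uM final) for 20 hr at ambient temperature before luminescence reading.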
Gal4-VP16 FLuc: counter-screen for ROR gamma inhibitors: Gal4-VP16 reporter; Drosophila S2 Gal4-VP16 UAS-luciferase, luminescence, 20 h; Potency, µM (titrated, usually from 53.6 µM), for inactives: at the top dose activity, negative = inhibition, actives largely listed as inhibitors; 310,000 compounds, 3.5% hits; AID 2546;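 also: Gal4-VP16 expression switched on by copper sulfate through the metallothionein promoter; nearly all actives have a fitted effect of over 50% in size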
* hit, by the source's call; ? = inconclusive; / = no result shown; ! = not active in a repeat; [ ] = dose if it differs, or a comment. Calls follow the shape of the dose curve; as a rule, active = well fitted curve in the direction sought with a large enough effect; inconclusive = small, poorly fitted or top-dose-only effect, or another doubt; inactive = no such curve, though single readings can be large; an effect the other way counts as inactive or inconclusive. % is scaled to controls: 0 for no effect and ±100 for the full control effect; potency is read from the fitted curve at half-maximal effect.

SMILES	TDP1 cell CPT	DT40 TDP1 no CPT	12-LOX inh	ELG1 repair inh	RORgamma inh	Gal4-VP16 FLuc
COC(=O)c1c(-c2ccc(OC)cc2)oc2ccc(-c3ccc(OC)nc3)cc12	-29.0%	-5.5%	1.8%	-13.3%	-10.7%	1.2%
COc1ccc(NC(=O)COC(=O)Cc2ccccc2[N+](=O)[O-])cc1OC	?	25.9µM*	-2.3%	11.0%	?	-17.5%
Cc1ccc(Cl)cc1N1CCN(C(=O)CN2C(=O)c3cccc4cccc2c34)CC1	-15.8%	-18.8%	6.2%[57.4 µM]	20.6µM*	-8.5%	-18.7%
COc1ccc(Cl)cc1NC(=O)c1c(NCc2cccs2)sc2c1CCC(C)C2 (configuration not stated)	?	13µM*	2.9%	/	/	/
Cc1ccc2c(c1)c(=O)c(C(=O)c1ccc3c(c1)OCO3)cn2Cc1ccc(Cl)cc1	?	16.4µM*	-3.8%	/	/	/
O=C(c1ccc(Cn2cncn2)cc1)N1CCN(c2ccccc2F)CC1	/	/	-7.0%	/	/	/
COc1cc(C2CC(=O)Nc3c2cnn3-c2nc3ccccc3s2)cc(OC)c1O (configuration not stated)	/	/	-12.8%	/	/	/
CC(=O)Oc1ccc(N2C(=O)c3cccc4c([N+](=O)[O-])ccc(c34)C2=O)cc1	3.66µM*	5.8µM*	?	18.3µM*	?	?
COc1ccc2[nH]cc(CCNc3nc(-c4ccc(N(C)C)cc4)nc4ccccc34)c2c1	14.6µM*	23.1µM*	?	/	?	?
CCN(CC)S(=O)(=O)c1ccc(CNC(=O)c2nn(C)c(=O)c3ccccc23)cc1	/	/	-12.8%	/	/	/
Cc1cccc(NC(=O)N2CC(=O)Nc3sc4c(c3C2c2ccccc2)CCCC4)c1C (configuration not stated)	?	?	-23.4%	/	/	/
CN(Cc1ccccc1)Cc1cc(C(=O)N(C)Cc2ccsc2)no1	/	/	-15.0%	/	/	/
CCOC(=O)c1ccc(N2C(=O)c3n[nH]c(C)c3C2c2ccc(OCC)cc2)cc1 (configuration not stated)	?	10.3µM*	?	/	/	/
CC(=O)Cc1nsc(NC(=O)c2cccs2)n1	?	23.1µM*	0.0%	27.8%	-25.2%	-0.4%
Cc1cc(N2CCC(NC(=O)c3ccc4[nH]ccc4c3)C2=O)ccc1F (configuration not stated)	/	/	4.4%	/	/	/
CCc1nc2ccc(C(=O)NC3CCN(Cc4ccccc4)CC3)cn2c1N(CC)Cc1cccc(Br)c1	14.6µM*	11.6µM*	-2.6%	/	/	/
CS(=O)(=O)c1ncc(Cl)c(C(=O)N(Cc2ccc(Cl)cc2)Cc2ccco2)n1	0.651µM*	1.3µM*	-26.2%	/	/	/
N=c1c2c(ncn1CCCO)Oc1c(ccc3ccccc13)C2c1ccccc1 (configuration not stated)	?	?	?	3.0%	17.8µM*	?
O=C(c1cccc(Oc2ccc([N+](=O)[O-])cc2Cl)c1)N1CCCCC1	0.6%	-12.0%	-9.1%	23.1µM*	?	-1.8%
O=[S+]1([O-])NCC2(CCN(Cc3cncs3)CC2)Nc2ccccc21	/	/	54.6%	/	/	/
COc1cc(OC)cc(-c2cc3ccc(OC)cc3cn2)c1	16.4µM*	13µM*	-17.9%	?	/	/
N#CC1=C(Nc2ccccc2Cl)SC(c2ccccc2O)NC1=O (configuration not stated)	20.6µM*	?	?	?	12.6µM*	?
Cn1cc(C(=O)N2CCC(N(C3CCOCC3)S(C)(=O)=O)CC2)cn1	/	/	20.4%	/	/	/
Cc1ccc(NC(=S)Nc2ccccn2)cc1C	23.1µM*	16.4µM*	?	?	0.708µM*	3.16µM*
CCCNC(=O)C1(C)CCCN(C(=O)Cc2ccc(OC)cc2)C1 (configuration not stated)	13.6%	-3.5%	-3.0%	/	/	/
SMILES	TDP1 cell CPT	DT40 TDP1 no CPT	12-LOX inh	ELG1 repair inh	RORgamma inh	Gal4-VP16 FLuc
O=C(O)c1ccc(-c2ccc(Br)cc2)s1	/	/	9.7%	/	/	/
COCCOCCn1c(/C=C/c2ccccc2)nc2ccccc21	?	?	26.6%	?	11.2µM*	?
CCOC(=O)N1CCN(S(=O)(=O)c2ccc(C(=O)Nc3nnc(CC)o3)cc2)CC1	23.2%	-29.9%	9.2%	4.0%	?	?
S=c1[nH]nc(COc2ccccc2)n1/N=C/c1cccnc1	-12.1%	-19.8%	?	-0.8%	-56.0%	?
CC(C)C[C@H](NC(=O)c1nc[nH]c1C(=O)N[C@@H](CC(C)C)C(=O)OC(C)(C)C)C(=O)OCc1ccccc1	?	?	74.0%	-18.8%	5.01µM*	7.08µM*
CN(C)c1ccc(/C=N/N2C(=S)SC(C)(C)C2N(O)C(=O)Nc2ccc([N+](=O)[O-])cc2)cc1 (configuration not stated)	?	?	12.0%	?	7.94µM*	-4.5%
CNC(=O)c1ccc(-c2nc(CN3CCN(C(=O)Nc4ccccc4Cl)CC3)c(C)o2)cc1	/	/	6.0%	/	/	/
Cc1c[nH]c(C=O)c1C	/	/	19.6%	/	/	/
COc1ccc(Nc2oc(COc3ccccc3C)nc2C#N)cc1	/	/	43.0%	/	/	/
O=C(Nc1nc(-c2ccc(F)cc2)cs1)c1cnccn1	-26.1%	-28.3%	2.2%	19.5%	2.24µM*	?
Cc1cc(C)c2c(=O)n3c(nc2c1)C(Cc1ccccc1)NC(=O)c1cc2ccccc2cc1-3 (configuration not stated)	?	?	-4.7%	/	/	/
CCOC(=O)c1ccc(N2C(=O)c3n[nH]c(-c4ccco4)c3C2c2ccc([N+](=O)[O-])cc2)cc1 (configuration not stated)	23.1µM*	11.6µM*	-29.2%	23.1µM*	-0.2%[10 µM]	-13.7%
CSc1ccccc1OCc1cc(C(=O)NCCn2nc(C)cc2C)no1	11.6µM*	?	0.0%	?	23.5%	3.8%
O=C1C2CCCN2C(=O)N1CCN1CCN(c2cccc(C(F)(F)F)c2)CC1 (configuration not stated)	-3.8%	8.2µM*	0.0%	/	/	/
CCOC(=O)C1CCCN(C(=S)Nc2ccc(S(=O)(=O)N3CCOCC3)cc2)C1 (configuration not stated)	?	16.4µM*	-5.0%	?	/	/
CCN1C(=O)[C@H]2[C@@H](c3ccc(-c4ccccc4)cc3)N3CCCC[C@@]3(C(=O)OC)[C@H]2C1=O	?	18.4µM*	-6.2%	-14.0%	/	/
COc1cncc(Nc2ncc(-c3cccc(F)c3)c3c2OCC3)c1	/	/	30.8%[176 µM]	/	/	/
O=C(NC1CCCC1)N1CCC2(CC1)CC(N(Cc1ccc(F)cc1)C1CC1)CCO2 (configuration not stated)	/	/	16.9%	/	/	/
Cc1cc(C)c2oc(C(=O)Nc3ccc(S(=O)(=O)Nc4onc(C)c4C)cc3)cc(=O)c2c1	/	/	0.5%	/	/	/
S=c1[nH]nc(-c2ccccc2)n1/N=C/c1cccc(Cl)c1	?	?	-21.0%	-2.2%	5.62µM*	4.47µM*
CCSc1oc(-c2cccs2)nc1S(=O)(=O)c1ccccc1	?	?	?	1.1%	?	-1.7%
C=CCC[C@@H](Cc1ccc(F)cc1)C(=O)OC[C@@H](C)NC(=O)[C@@H](CC=C)CC(=O)N[C@H](CO)Cc1ccccc1	14.6µM*	?	-11.0%	?	/	/
Cc1c(C(=O)C(=O)N2c3ccc(F)cc3CCC2C)c2ccccc2n1C (configuration not stated)	2.59µM*	2.59µM*	-7.1%	-0.6%	-9.2%	-2.3%
CCOC(=O)c1nnc(-c2ccc(C)cc2)nc1Sc1cccc(Cl)c1	9.2µM*	?	0.0%	3.6%	-15.5%	4.3%
